# Data from PubChem BioAssay (NCATS).
# Records with an inconclusive call do not appear. Where a call stands in place of a potency, no number is given. Calls of active or inactive are those of the source. Unless noted, calls come from the whole dose curve; as a rule, active = well fitted curve in the direction sought with a large enough effect; inconclusive = small, poorly fitted or top-dose-only effect, or another doubt; inactive = no such curve, though single readings can be large; an effect the other way counts as inactive or inconclusive.
# Experiments:
# [1] = biological target: ATP-dependent 6-phosphofructokinase (Trypanosoma brucei brucei) (UniProt O15648); experiment: qHTS Assay to Find Inhibitors of T. brucei phosphofructokinase: hit validation (AID 492961);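 note: luminescence reports ADP formed as PFK phosphorylates fructose-6-phosphate with ATP; series mostly up to about 51 µM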
# Chain of ATP-dependent 6-phosphofructokinase (Trypanosoma brucei brucei) (O15648 whole entry, looked up): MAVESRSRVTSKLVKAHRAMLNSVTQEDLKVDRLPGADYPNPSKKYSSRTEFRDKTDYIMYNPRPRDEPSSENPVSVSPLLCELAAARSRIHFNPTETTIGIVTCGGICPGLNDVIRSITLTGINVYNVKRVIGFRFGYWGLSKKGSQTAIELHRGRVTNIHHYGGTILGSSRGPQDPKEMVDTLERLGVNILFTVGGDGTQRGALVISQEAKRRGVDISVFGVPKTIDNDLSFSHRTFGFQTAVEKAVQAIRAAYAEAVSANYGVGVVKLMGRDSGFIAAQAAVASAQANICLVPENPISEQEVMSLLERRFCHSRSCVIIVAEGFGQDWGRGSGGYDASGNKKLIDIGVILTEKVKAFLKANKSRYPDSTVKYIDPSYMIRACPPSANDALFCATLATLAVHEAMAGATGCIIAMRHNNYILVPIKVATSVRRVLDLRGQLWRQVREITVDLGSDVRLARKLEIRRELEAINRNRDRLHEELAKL
# Summary of the method: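 Measures ADP output of PFK (1.25 nM) at 0.1 mM ATP, 0.5 mM F6P, pH 8.0 TEA buffer with 5 mM MgCl2. No-enzyme wells define full inhibition; uninhibited enzyme wells define zero.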
# [2] = Validation screen for small molecules that induce genotoxicity in human embryonic kidney (HEK293T) cells expressing luciferase-tagged ELG1 (AID 493106)
# Summary of the method: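 qHTS format; 2,000 HEK293T ELG1-luc cells/well; 23 nL compound via pin tool; 16 hr, 37 °C/5% CO2; ONE-Glo, 30 min RT; luminescence read.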
# [3] = biological target: ATPase family AAA domain-containing protein 5 (Homo sapiens) (UniProt Q96QE3); experiment: Validation screen for small molecules that inhibit ELG1-dependent DNA repair in human embryonic kidney (HEK293T) cells expressing luciferase-tagged ELG1 (AID 493107);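 note: cells co-treated with the DNA-damaging agent 5-fluorouridine alongside compound; series mostly up to about 46 µM; inhibitors lower the ELG1-luciferase luminescence signal; nearly all actives have a fitted effect of over 70% in size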
# Summary of the method: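 ELG1-luciferase HEK293T reporter; 5-fluorouridine + compound/DMSO, 16 hr, 37 °C, 5% CO2; ONE-Glo 30 min RT; luminescence read, qHTS format.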
# [4] = biological target: Thyrotropin-releasing hormone receptor (Homo sapiens) (UniProt P34981); experiment: qHTS for Small Molecule Agonists and Allosteric Enhancers of Human TRH Receptor: Validation Screen for Agonists (AID 493127;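 active = calcium activation more than 3 SD above the typical response in the agonist read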;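 note: intracellular calcium rise by fluo-8 fluorescence before TRH EC20 addition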); settings: TRH receptor agonist cell assay; at 2 µM; stronger effect = higher value
# Chain of Thyrotropin-releasing hormone receptor (Homo sapiens) (P34981 whole entry, looked up): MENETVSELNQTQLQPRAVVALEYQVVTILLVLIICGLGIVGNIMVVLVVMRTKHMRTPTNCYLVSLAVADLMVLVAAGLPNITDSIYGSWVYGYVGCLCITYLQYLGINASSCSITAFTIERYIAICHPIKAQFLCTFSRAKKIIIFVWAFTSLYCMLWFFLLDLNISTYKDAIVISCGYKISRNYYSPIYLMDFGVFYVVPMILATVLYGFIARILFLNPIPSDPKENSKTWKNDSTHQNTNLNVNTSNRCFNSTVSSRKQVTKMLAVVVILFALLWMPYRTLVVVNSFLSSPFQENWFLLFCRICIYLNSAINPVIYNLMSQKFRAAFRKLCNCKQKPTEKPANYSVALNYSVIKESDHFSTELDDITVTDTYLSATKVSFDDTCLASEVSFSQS
# Summary of the method: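 Read-out: intracellular calcium release measured kinetically by FDSS (fluo-8, ex 480/em 530 nm), 1 reading/s after a 10-cycle baseline. TRHR cells, 2000/well, cultured 18 h at 33.5C, dye-loaded at room temp. Compound-evoked positive calcium signal flags agonists.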
# [5] = Nrf2 qHTS screen for inhibitors: Validation (AID 493153; active = well fitted inhibition curve with a large enough effect in the main read-out, with a control signal flat, not every such curve was filed as active); settings: Potency: luciferase luminescence; viability change: measured here: cytotoxicity max response
# Summary of the method: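 Concentration-response test in A549 ARE_Fluc reporter cells (5% FBS OPTI-MEM), compound exposure 18-24 h at 37°C, 5% CO2. Cell viability measured first by CellTiter-Fluor fluorescence; ARE-driven luciferase luminescence then measured as Nrf2 activity.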
# [6] = qHTS for Inhibitors of Cell Surface uPA Generation: Validation Assay (AID 493164);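 note: RAW 264.7 macrophage cells exposed to compound for 18 h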
# Summary of the method: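 Compounds are titrated over seven points (2.45 nM–38.3 uM final) onto pre-plated RAW 264.7 cells and incubated for 18 h. Retained intracellular ATP, measured with ATP-Lite, indicates blocked lethal factor entry.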
# [7] = biological target: Galactokinase (Homo sapiens) (UniProt P51570); experiment: qHTS Validation Assay for Inhibitors of Human Galactokinase (GALK) (AID 493189)
# Chain of Galactokinase (Homo sapiens) (P51570 whole entry, looked up): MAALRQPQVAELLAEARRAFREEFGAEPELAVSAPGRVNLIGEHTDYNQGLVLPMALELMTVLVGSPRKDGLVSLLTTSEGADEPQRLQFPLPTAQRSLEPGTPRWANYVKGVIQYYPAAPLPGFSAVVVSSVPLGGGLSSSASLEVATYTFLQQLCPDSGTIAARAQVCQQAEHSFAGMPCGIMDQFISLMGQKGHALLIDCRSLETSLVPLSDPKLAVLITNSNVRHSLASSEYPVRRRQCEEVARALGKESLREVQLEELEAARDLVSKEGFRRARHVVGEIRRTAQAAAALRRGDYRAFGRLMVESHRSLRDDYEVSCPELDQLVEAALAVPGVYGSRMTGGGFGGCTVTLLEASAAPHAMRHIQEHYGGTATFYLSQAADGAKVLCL
# Summary of the method: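 Enzyme activity is inferred from ATP consumption: human GALK phosphorylates galactose (100 uM) using 35 uM ATP for 1 h at room temperature, and luciferase-based Kinase-Glo Plus reports unconsumed ATP.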
# [8] = Validation screen for small molecules that induce DNA re-replication in SW480 colon adenocarcinoma cells (AID 504364)
# Summary of the method: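 Read-out: total Hoechst intensity of nuclei by fluorescence scanning imager; hits raise the fraction of nuclei with elevated DNA content. Cells received compound for 48 hr at 37 C before a 40 min stain.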
# [9] = biological target: Phosphoglycerate kinase, glycosomal (Trypanosoma brucei brucei) (UniProt P07378); experiment: qHTS Validation Assay to Find Inhibitors of Phosphoglycerate Kinase (AID 504547)
# Chain of Phosphoglycerate kinase, glycosomal (Trypanosoma brucei brucei) (P07378 whole entry, looked up): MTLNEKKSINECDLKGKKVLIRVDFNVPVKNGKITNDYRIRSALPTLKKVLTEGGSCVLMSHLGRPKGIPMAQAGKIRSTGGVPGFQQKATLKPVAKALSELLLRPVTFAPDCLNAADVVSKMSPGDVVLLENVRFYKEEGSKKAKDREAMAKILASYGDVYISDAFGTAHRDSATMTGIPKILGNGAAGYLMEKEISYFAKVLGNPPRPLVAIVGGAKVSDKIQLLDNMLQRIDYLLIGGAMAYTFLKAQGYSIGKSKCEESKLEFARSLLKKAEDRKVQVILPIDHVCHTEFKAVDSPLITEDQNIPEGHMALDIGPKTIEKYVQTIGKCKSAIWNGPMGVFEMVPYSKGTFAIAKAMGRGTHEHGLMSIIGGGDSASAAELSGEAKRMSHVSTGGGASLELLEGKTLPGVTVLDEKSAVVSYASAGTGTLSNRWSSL
# Summary of the method: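 Luminescence end-point (Kinase-Glo Plus, 10 min) after a 60 min room-temperature coupled reaction. GAPDH at 100nM final supplies 1,3-BPG to PGK. Buffer: 100mM TEA pH 7.6, 5mM MgCl2, 0.01% Tween-20. Wells lacking PGK served as controls.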
# [10] = biological target: phosphoglycerate mutase (Leishmania major) (UniProt Q4Q090); experiment: qHTS Validation Assay to Find Inhibitors of Phosphoglycerate Mutase (AID 504548); settings: Potency: inhibition qHTS;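 note: end-point luminescence from Kinase-GloPlus after the PGAM reaction; series mostly up to about 58 µM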
# Chain of phosphoglycerate mutase (Leishmania major) (Q4Q090 1-553): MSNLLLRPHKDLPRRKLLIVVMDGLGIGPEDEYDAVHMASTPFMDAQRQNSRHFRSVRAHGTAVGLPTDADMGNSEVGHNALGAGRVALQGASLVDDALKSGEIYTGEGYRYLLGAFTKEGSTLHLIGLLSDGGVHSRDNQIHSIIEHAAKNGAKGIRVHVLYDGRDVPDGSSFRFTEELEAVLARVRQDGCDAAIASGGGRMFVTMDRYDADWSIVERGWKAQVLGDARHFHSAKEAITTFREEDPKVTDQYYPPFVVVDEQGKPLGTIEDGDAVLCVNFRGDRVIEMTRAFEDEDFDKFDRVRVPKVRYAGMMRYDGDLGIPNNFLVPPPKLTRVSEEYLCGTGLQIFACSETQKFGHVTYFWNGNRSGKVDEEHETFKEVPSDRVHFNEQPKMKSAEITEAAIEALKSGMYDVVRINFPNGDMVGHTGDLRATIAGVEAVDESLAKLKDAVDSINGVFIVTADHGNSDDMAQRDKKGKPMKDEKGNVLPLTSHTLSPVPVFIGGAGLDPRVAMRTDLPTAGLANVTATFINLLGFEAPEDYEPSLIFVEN
# Summary of the method: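 L. major PGAM (1.25nM final) was added to substrate buffer and pinned compound, incubated 45 minutes at room temperature, then Kinase-GloPlus added; luminescence read after 10 minutes. Buffer: 100 mM TEA pH 7.6, 5 mM MgCl2, 0.01% Tween-20.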
# [11] = biological target: Ubiquitin carboxyl-terminal hydrolase 1 (Homo sapiens) (UniProt O94782); experiment: Inhibitors of USP1/UAF1: Pilot qHTS (AID 504865);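 note: rhodamine fluorescence freed from ubiquitin-rhodamine substrate followed over time; top concentration of the series differs between compounds; nearly all actives have a fitted effect of over 35% in size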
# Chain of Ubiquitin carboxyl-terminal hydrolase 1 (Homo sapiens) (O94782 whole entry, looked up): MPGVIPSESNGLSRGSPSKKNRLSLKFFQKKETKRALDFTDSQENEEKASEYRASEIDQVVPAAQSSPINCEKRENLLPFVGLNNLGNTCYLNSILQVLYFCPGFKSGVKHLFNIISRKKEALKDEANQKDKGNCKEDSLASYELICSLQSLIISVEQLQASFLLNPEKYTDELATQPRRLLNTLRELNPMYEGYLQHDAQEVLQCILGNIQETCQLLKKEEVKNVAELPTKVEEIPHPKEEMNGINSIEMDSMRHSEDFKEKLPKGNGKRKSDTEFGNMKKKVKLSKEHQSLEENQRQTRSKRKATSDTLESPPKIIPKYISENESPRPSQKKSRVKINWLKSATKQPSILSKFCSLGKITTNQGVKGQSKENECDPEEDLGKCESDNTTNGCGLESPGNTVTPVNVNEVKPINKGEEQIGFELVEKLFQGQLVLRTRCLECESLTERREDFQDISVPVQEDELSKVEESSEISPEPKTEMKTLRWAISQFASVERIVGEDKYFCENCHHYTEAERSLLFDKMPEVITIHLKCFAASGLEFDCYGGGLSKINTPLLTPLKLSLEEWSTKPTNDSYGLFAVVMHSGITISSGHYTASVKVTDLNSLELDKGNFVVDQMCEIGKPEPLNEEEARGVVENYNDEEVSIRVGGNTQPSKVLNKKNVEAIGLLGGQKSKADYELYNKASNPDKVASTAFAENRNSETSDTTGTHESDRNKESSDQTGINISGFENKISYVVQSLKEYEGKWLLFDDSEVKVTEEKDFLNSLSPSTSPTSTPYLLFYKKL
# Summary of the method: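 Enzyme-free wells gave the negative control, while test wells held 1nM USP1/UAF1 preincubated with compound for 15 min at room temperature. Ub-Rho at 150nM final started the reaction, and fluorescence at 480/540 nm was recorded kinetically.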
# [12] = qHTS for Inhibitors of ATXN expression: Validation of Cytotoxic Assay (AID 588349)
# Summary of the method: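 Cytotoxicity counter-screen: HEK293 cells exposed to compound titrations, 72 hr, 37 degrees C. Read-out is intracellular ATP (CellTiter Glo luminescence) as a viability measure.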
# [13] = qHTS for Inhibitors of ATXN expression: Validation (AID 588378); note: series mostly up to about 57 µM; nearly all actives have a fitted effect of over 75% in size
# Summary of the method: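 After a 2 h attachment and 24 h compound incubation, HEK293-ATXN2-FFLuc wells are read for fluorescence at 405 nm excitation/525 nm emission as a viability measure, then for Bright-Glo luminescence reflecting ATXN2 expression.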
# [14] = biological target: Estrogen receptor (Homo sapiens) (UniProt P03372); experiment: qHTS assay for small molecule antagonists of estrogen receptor alpha signaling (AID 588513; active = well fitted curve in the direction sought with a large enough effect in the signal ratio, with a control signal flat, not every such curve was filed as active; the % refers to the signal ratio)
# Chain of Estrogen receptor (Homo sapiens) (P03372 whole entry, looked up): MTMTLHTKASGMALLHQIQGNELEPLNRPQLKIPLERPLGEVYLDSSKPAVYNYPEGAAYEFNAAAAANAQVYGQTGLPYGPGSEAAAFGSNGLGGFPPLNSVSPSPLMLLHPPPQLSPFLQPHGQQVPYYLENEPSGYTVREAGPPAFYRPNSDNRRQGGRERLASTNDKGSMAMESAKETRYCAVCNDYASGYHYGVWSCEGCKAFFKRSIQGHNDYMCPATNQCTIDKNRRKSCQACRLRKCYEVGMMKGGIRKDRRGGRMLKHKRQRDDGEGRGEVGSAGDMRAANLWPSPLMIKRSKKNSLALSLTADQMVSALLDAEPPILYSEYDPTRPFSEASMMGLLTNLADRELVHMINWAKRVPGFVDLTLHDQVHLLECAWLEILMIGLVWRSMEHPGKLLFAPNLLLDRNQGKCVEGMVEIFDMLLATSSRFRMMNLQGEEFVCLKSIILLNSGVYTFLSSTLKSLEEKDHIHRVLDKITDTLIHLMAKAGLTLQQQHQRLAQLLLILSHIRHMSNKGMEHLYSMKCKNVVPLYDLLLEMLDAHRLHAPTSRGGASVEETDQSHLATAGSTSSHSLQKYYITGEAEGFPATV
# Summary of the method: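 Antagonist-mode qHTS in ER-alpha-UAS-bla HEK 293 cells: compound titration, 0.5nM estradiol for 18 h, CCF4 fluorescence, Hill-derived IC50.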
# [15] = biological target: Estrogen receptor (Homo sapiens) (UniProt P03372); experiment: qHTS assay for small molecule agonists of estrogen receptor alpha signaling (AID 588514; calls by dose curve; note: nearly all actives have a fitted effect of over 70% in size)
# Summary of the method: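 Read-out: CCF4 fluorescence from a beta-lactamase reporter in ER-alpha-UAS-bla HEK 293 cells after 18 hrs of compound exposure at 37 C. Normalized to 20 nM 17-beta-estradiol (100%) and DMSO (0%).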
# [16] = biological target: Bile acid receptor (Homo sapiens) (UniProt Q96RI1); experiment: qHTS assay for small molecule antagonists of farnesoid X receptor signaling (AID 588526; calls by dose curve)
# Chain of Bile acid receptor (Homo sapiens) (Q96RI1 whole entry, looked up): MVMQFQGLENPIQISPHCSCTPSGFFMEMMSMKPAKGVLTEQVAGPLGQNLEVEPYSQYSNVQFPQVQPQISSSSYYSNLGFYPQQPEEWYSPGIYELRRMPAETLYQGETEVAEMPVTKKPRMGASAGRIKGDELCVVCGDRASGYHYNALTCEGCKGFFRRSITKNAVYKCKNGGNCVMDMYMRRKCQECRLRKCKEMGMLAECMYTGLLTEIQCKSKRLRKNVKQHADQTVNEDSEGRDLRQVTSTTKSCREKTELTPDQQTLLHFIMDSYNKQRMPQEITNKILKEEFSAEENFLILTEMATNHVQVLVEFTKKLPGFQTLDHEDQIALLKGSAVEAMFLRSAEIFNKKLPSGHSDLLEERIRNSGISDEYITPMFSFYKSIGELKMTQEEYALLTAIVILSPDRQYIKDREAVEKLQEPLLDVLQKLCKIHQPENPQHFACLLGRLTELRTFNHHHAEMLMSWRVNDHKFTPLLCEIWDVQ
# Summary of the method: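 Beta-lactamase reporter antagonist mode: HEK293T FXR-UAS-bla cells, titrated compound, CDCA stimulation, 16 h 37 C, CCF4 dye 2 h RT. Data normalized to CDCA 50 uM and DMSO; Hill-fit IC50.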
# [17] = biological target: Peptidyl-prolyl cis-trans isomerase NIMA-interacting 1 (Homo sapiens) (UniProt Q13526); experiment: qHTS Validation Assay to Find Inhibitors of Pin1 (AID 504536; active = well fitted inhibition curve with a large enough effect in the polarisation, with a control signal flat, not every such curve was filed as active; the % refers to the polarisation)
# Chain of Peptidyl-prolyl cis-trans isomerase NIMA-interacting 1 (Homo sapiens) (Q13526 whole entry, looked up): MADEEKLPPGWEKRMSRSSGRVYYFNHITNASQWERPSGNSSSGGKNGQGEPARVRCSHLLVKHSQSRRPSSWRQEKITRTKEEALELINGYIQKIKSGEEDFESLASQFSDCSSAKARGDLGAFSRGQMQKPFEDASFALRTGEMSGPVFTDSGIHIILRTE
# Summary of the method: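 Fluorescence polarization competition: compounds (titration) displace HiFluor-488-labeled Pin1-1b peptide from Pin1 (0.3 uM final) in pH 7.5 HEPES buffer with DTT, 10 min at room temperature; %Activity normalized to no-enzyme wells, curves fitted.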
# [18] = biological target: DNA dC->dU-editing enzyme APOBEC-3G (Homo sapiens) (UniProt Q9HC16); experiment: qHTS for inhibitors of Vif-A3G interactions: Validation (AID 588379)
# Chain of DNA dC->dU-editing enzyme APOBEC-3G (Homo sapiens) (Q9HC16 whole entry, looked up): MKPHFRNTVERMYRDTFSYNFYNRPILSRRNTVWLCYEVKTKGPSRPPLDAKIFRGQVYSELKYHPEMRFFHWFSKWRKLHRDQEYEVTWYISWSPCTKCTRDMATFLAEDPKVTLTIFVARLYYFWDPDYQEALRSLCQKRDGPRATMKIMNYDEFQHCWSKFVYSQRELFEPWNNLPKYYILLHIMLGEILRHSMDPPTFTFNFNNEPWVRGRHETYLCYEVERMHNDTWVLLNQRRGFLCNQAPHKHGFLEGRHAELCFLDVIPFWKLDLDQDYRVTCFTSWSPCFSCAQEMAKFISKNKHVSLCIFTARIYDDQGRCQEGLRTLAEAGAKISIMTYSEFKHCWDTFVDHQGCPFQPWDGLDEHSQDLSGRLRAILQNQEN
# Summary of the method: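 Yellow fluorescence (Ex 488, Em 500-530) of Vif-coexpressing HeLa A3G-eYFP cells, scanned by Acumen cytometer, reports blocked A3G degradation. Cells plated at 700/well overnight at 37 deg C before compound addition, then a further overnight compound incubation at 37 deg C.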
smiles,measurement,setting,value
O=C(O)/C=C/C(O)c1ccc(Cl)cc1 (stereo unspecified),outcome,[1],inactive
same,Potency,[2],inactive
same,Potency,[3],inactive
same,activation,[4],0.125% (inactive)
same,Potency,[5],inactive
same,viability change,[5],2.66%
same,outcome,[6],inactive
same,Potency,[7],inactive
same,Potency,[8],inactive
same,Potency,[9],inactive
same,Potency,[10],inactive
same,Potency,[11],inactive
same,Potency,[12],inactive
same,Potency,[13],inactive
COc1cc2c3cc1Oc1cc(ccc1O)C[C@@H]1c4c(cc(OC)c(O)c4Oc4ccc(cc4)C[C@@H]3N(C)CC2)CC[N+]1(C)C,outcome,[1],inactive
same,Potency,[11],inactive
C[S+](CC[C@H](N)C(=O)O)C[C@H]1O[C@@H](n2cnc3c(N)ncnc32)[C@H](O)[C@@H]1O (stereo partly specified),outcome,[1],inactive
same,Potency,[11],inactive
CN1CCN(c2cc3c(nn2)Oc2ccccc2N3C)CC1,outcome,[1],inactive
O=c1[nH]c2ccccc2n1CCCN1CCN(C(c2ccccc2)c2ccccc2)CC1,outcome,[1],inactive
same,Potency,[7],inactive
same,Potency,[8],inactive
COC(=O)C1=C(C)NC(C)=C(C(=O)OCC(C)C)C1c1ccccc1[N+](=O)[O-] (stereo unspecified),outcome,[1],inactive
c1ccc2sc(SSc3nc4ccccc4s3)nc2c1,outcome,[1],inactive
same,Potency,[11],inactive
same,outcome,[14],inactive
same,Potency,[15],inactive
same,outcome,[16],inactive
O=C(O)c1cc(=O)c2ccccc2[nH]1,Potency,[2],inactive
same,Potency,[3],inactive
same,activation,[4],0.125% (inactive)
same,Potency,[5],inactive
same,viability change,[5],-7.12%
same,outcome,[6],inactive
same,Potency,[7],inactive
same,Potency,[8],inactive
same,Potency,[17],inactive
same,Potency,[9],inactive
same,Potency,[10],inactive
same,Potency,[11],inactive
same,Potency,[12],inactive
same,Potency,[13],inactive
same,Potency,[18],inactive
CN1C2CCC1CC(OC(=O)C(O)c1ccccc1)C2 (stereo unspecified),Potency,[2],inactive
same,Potency,[3],inactive
same,activation,[4],1.19% (inactive)
same,Potency,[5],inactive
same,viability change,[5],-17.3%
same,outcome,[6],inactive
same,Potency,[7],inactive
same,Potency,[8],inactive
same,Potency,[17],inactive
same,Potency,[9],inactive
same,Potency,[10],inactive
same,Potency,[11],inactive
same,Potency,[13],inactive
COc1ccccc1CNCCCCCCNCCCCCCCCNCCCCCCNCc1ccccc1OC,Potency,[2],inactive
same,Potency,[3],inactive
same,activation,[4],0.938% (inactive)
same,Potency,[5],inactive
same,viability change,[5],-8.09%
same,outcome,[6],inactive
same,Potency,[7],inactive
same,Potency,[8],inactive
same,Potency,[17],inactive
same,Potency,[9],inactive
same,Potency,[10],inactive
same,Potency,[11],inactive
same,Potency,[13],inactive
CC1(C)CCC=[N+]1[O-],Potency,[2],inactive
same,Potency,[3],inactive
same,activation,[4],1.19% (inactive)
same,Potency,[5],inactive
same,viability change,[5],-0.162%
same,outcome,[6],inactive
same,Potency,[7],inactive
same,Potency,[8],inactive
same,Potency,[17],inactive
same,Potency,[9],inactive
same,Potency,[10],inactive
same,Potency,[11],inactive
same,Potency,[12],inactive
same,Potency,[13],inactive
O=C(O)c1cc(=O)c2c(Cl)cc(Cl)cc2[nH]1,Potency,[2],inactive
same,Potency,[3],inactive
same,activation,[4],1.56% (inactive)
same,Potency,[5],inactive
same,viability change,[5],-1.84%
same,outcome,[6],inactive
same,Potency,[7],inactive
same,Potency,[8],inactive
same,Potency,[17],inactive
same,Potency,[9],inactive
same,Potency,[10],inactive
same,Potency,[11],inactive
same,Potency,[12],inactive
same,Potency,[13],inactive
same,Potency,[18],inactive
N=C(N)SCCc1ccc(CCSC(=N)N)cc1,Potency,[2],inactive
same,Potency,[3],inactive
same,activation,[4],1.12% (inactive)
same,Potency,[5],inactive
same,viability change,[5],-6.92%
same,outcome,[6],inactive
same,Potency,[7],inactive
same,Potency,[8],inactive
same,Potency,[17],inactive
same,Potency,[9],inactive
same,Potency,[10],inactive
same,Potency,[11],inactive
same,Potency,[13],inactive
